Compound activity (PubChem BioAssay)
An excerpt weighted towards active compounds, which were near 19% of everything screened.
TDP1 cell CPT – growth inhibition of DT40 Tdp1-/-;hTDP1 cells with camptothecin (screen for TDP1 inhibitors); 12% of 420,000 active; chicken DT40 Tdp1-/-;hTDP1 cells + 20 nM CPT, ATP luminescence, 48 h; AID 686979; Potency, µM (series often up to 46.2 µM), for the others: at the highest dose activity change, negative = growth inhibition, most hits filed as inhibitors; note: potency is the fitted concentration of half-maximal effect; % is set by controls: 0 for no effect and ±100 for the full control effect; nearly all actives have a fitted effect of over 55% in size
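Chicken DT40 Tdp1-/- cells stably complemented with human TDP1 were seeded at 400 cells/well in medium containing 20 nM camptothecin, exposed to pin-transferred compounds, and grown at 37 °C for at least 48 hr. Viability was read as ATP luminescence.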
IL-1B inflam inh – inflammasome signaling inhibition, IL-1 beta readout | activity change, % at 57.5 µM | 4.7% of 360,000 active | THP-1 LPS/ATP IL-1B secretion, AlphaLISA, 16 h; hits give low values | AID 743279; in the data active = activity change below about -50%; inconclusive = mostly about -30% to -49%; note: % is set by controls: 0 for no effect and ±100 for the full control effect
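THP-1 cells pretreated 1 hr with compounds (up to 57.5 uM final), then stimulated with LPS (250 ng/mL final) plus ATP (1.25 mM final); secreted IL-1B measured by AlphaLISA after 16 hr, decreased signal indicating inhibition.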
TDP1 inh – TDP1 (human) enzyme inhibition; 0.28% of 350,000 active; Potency, µM (top dose mostly 130 µM), for the others: at the highest dose activity change, negative = inhibition, usual class: inhibitors; Q9NUW8; recombinant TDP1, AlphaScreen DNA substrate cleavage; note: potency is the fitted concentration of half-maximal effect; % is set by controls: 0 for no effect and ±100 for the full control effect; nearly all actives have a fitted effect of over 40% in size
Target sequence (Q9NUW8 whole entry, looked up): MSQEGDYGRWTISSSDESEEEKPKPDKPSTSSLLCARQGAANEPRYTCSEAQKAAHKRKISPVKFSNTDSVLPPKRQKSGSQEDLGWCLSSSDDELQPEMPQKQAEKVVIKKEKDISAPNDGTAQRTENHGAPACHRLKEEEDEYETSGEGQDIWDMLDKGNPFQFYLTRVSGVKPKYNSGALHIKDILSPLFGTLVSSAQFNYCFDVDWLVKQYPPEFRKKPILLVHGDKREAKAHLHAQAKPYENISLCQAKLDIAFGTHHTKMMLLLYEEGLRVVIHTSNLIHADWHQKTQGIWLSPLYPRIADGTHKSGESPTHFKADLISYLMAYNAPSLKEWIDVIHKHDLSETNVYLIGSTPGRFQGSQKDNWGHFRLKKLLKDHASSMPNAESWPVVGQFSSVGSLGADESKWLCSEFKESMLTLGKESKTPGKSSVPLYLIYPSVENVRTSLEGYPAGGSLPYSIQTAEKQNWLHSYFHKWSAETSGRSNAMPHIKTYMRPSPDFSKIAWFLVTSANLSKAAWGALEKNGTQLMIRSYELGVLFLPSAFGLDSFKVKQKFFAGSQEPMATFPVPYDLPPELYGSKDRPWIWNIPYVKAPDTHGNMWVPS
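Here, a 5' biotin and 3' phosphotyrosine-FITC DNA oligonucleotide reports Tdp1 activity: intact substrate bridges AlphaScreen beads, while cleavage leaves a 3' phosphate and drops signal. All incubations at room temperature.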
HepG2 viability – counter-screen for TGF-b inhibitors: cytotoxicity in HepG2 cells. HepG2 CAGA-GFP viability, ATP luminescence, 18 h. Potency, µM (highest dose often 46.1 µM), for inactives: at the highest dose activity change, negative = cytotoxicity, usual class: cytotoxic. 0.76% of 410,000 active. AID 588856; note: potency is the fitted concentration of half-maximal effect
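CellTiter-Glo luminescence gave cytotoxicity after 18 hours at 37 degrees C. The cells were HepG2 CAGA-GFP in 1% FBS DMEM, stimulated with 500 pg/mL TGF-beta after compound addition. %Activity was normalised to no-cell wells (complete cell-killing) and DMSO (no toxicity), and curves were fitted and classified.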
TGFb inhibitor – TGF-b pathway inhibition; 1.2% of 410,000 active; Potency, µM (titrated, usually from 46.1 µM), inactives show at the top dose activity, negative = inhibition, most hits filed as inhibitors; HepG2 CAGA-GFP TGF-b/SMAD3 reporter, GFP fluorescence, 18 h; TGF-beta stimulated, 500 pg/mL final; note: potency is the fitted concentration of half-maximal effect; % is set by controls: 0 for no effect and ±100 for the full control effect; nearly all actives have a fitted effect of over 65% in size
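Inhibition of TGF-beta-driven CAGA-GFP reporter expression in HEPG2 cells is measured by cellular GFP fluorescence after 18 h stimulation with 500 pg/mL recombinant TGF-beta in 1% FBS medium at 37 degrees C.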
DT40 TDP1 no CPT – qHTS for Inhibitors of human tyrosyl-DNA phosphodiesterase 1 (TDP1): qHTS in cells in absence of CPT | Potency, µM (doses to about 46.2 µM), inactives show at the top dose activity change, negative = growth inhibition, actives largely listed as inhibitors | 15% of 420,000 active | DT40 Tdp1-/- hTDP1 cells, no CPT, ATP luminescence, 48 h; note: potency is the fitted concentration of half-maximal effect; % is set by controls: 0 for no effect and ±100 for the full control effect; nearly all actives have a fitted effect of over 55% in size
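Stably hTDP1-transfected Tdp1-null chicken DT40 cells were treated with library compounds minus camptothecin and grown for at least 48 hr at 37 °C, after which cellular ATP was quantified by luminescence.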
The depositor's hits bear a star; u = inconclusive; x = not tested or not shown; ! = not confirmed by another sample; [ ] = another dose, or the depositor's remark. Unless noted, calls come from the whole dose curve; as a rule, active = well fitted curve in the direction sought with a large enough effect; inconclusive = small, poorly fitted or top-dose-only effect, or another doubt; inactive = no such curve, though single readings can be large; an effect the other way counts as inactive or inconclusive.

SMILES	TDP1 cell CPT	IL-1B inflam inh	TDP1 inh	HepG2 viability	TGFb inhibitor	DT40 TDP1 no CPT
Cc1ccc(C(=O)OCC(=O)NC2CCCCC2)o1	6%	12	u	-2%	u	-19%
CN(C(=O)COC(=O)c1cn(C)c2ccccc12)C1CCCCC1	-24%	-50*	0%	-15%	-18%	-4%
C=CCOC(Cn1ccnc1)c1ccc(Cl)cc1Cl (stereo not drawn)	30µM*	8	3%	9%	2%	9.4µM*
CCc1ccc(CNC(=O)c2ccc3c(c2)N=C(C)c2cc(C)ccc2S3)cc1	12µM*	x	2%	-18%	u	5.8µM*
CC(C)Oc1ccc(C(=O)Nc2ccc3c(c2)CCCN3C(=O)c2cccs2)cc1	12µM*	x	1%	-27%	-12%	6.5µM*
CN(C)C1C(=O)C(C(N)=O)=C(O)[C@@]2(O)C(=O)C3=C(O)c4c(O)cccc4[C@](C)(O)C3C(O)C12 (stereo partly drawn)	-18%	x	x	x	x	-26%
CC(C)c1ccc(C(O)P(=O)(OCc2ccccc2)c2ccc(N(C)C)cc2)cc1 (stereo not drawn)	u	u	4%	-82%	u	26µM*
COc1ccc(C(=O)Oc2c(CN3CCOCC3)cc(Cl)c3cccnc23)cc1OC	5µM*	0	4%	-29%	-11%	5.6µM*
Cn1ncc(Cl)c1C(=O)N1CCC2(CC1)OCCO2	-3%	3	1%	-21%	2%	11%
O=[N+]([O-])c1ccc(-[n+]2c(-c3ccccc3)cc(-c3ccccc3)cc2-c2ccccc2)cc1	u	-3	x	-3%	-14%	21µM*
N[C@@H](Cn1ccc(=O)n(Cc2ccc(C(=O)O)cc2)c1=O)C(=O)O	17%	x	-12%[56.1 µM]	x	x	-1%
OC(c1ccccc1)(c1ccccc1)C1CN2CCC1CC2 (stereo not drawn)	u	-26	-3%	-10%	-6%	u
COc1ccc(CN2C(=O)NC(=O)/C(=C\c3ccco3)C2=O)cc1	u	-9	x	0%	-1%	u
N#Cc1ccc(Cn2cc(C=O)c3ccccc32)cc1	-14%	-1	x	-47%	1.4µM*	-5%
CCC1Nc2ncnc(N3CCN(c4ccccn4)CC3)c2N(Cc2ccc(Br)cc2)C1=O (stereo not drawn)	u	u	5%	-16%	-23%	u
CCCSP(=S)(OCC)Oc1ccc(Cl)cc1Cl (stereo not drawn)	x	x	13%	x	x	x
COC(=O)C1=C(c2ccccc2OCc2ccccc2)C[C@@H]2CC[C@H]1N2C(=O)NCc1ccc(OC)c(OC)c1	16µM*	-8	3%	5%	1%	21µM*
CCCCNC(=O)c1cc(-c2cccnc2)nc2ccc(S(=O)(=O)NCCCC)cc12	21µM*	x	-1%	-5%	6%	u
Cc1ccc(S(=O)(=O)N2CCCCC2)cc1NC(=O)CN1CC=C(c2ccccc2)CC1	8.2µM*	u	5%	-4%	-1%	5.2µM*
CCC(=O)N1CC(=O)Nc2ccc(F)cc2C1c1ccc(F)cc1 (stereo not drawn)	-2%	13	x	-22%	-2%	-1%
CN1CCN(c2csc3ccc(F)cc3c2=O)CC1	5%	x	4%	-5%	-14%	-3%
CC(Cc1ccccc1)N(C)C (stereo not drawn)	x	x	2%	x	x	x
